The panel holds about 79,000 compounds, 15% with a hit somewhere; the sample as a whole holds those more often. Activity calls are given as the source filed them. Cut-off read from the data, not from the text of the source: active = growth inhibition above about 70%; inactive = the rest.
Tests used:
[1] = NCI Yeast Anticancer Drug Screen. Data for the rad52 strain (AID 147);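 note: 0% = growth of vehicle-treated control cultures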; conditions: S. cerevisiae rad52 mutant growth inhibition, active compounds read high
Outline: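 Compounds are applied to a genetically defined yeast strain lacking normal DNA damage repair, and inhibition of growth is expressed relative to cultures given vehicle only.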

[2] = NCI Yeast Anticancer Drug Screen. Data for the wt1 strain (AID 149);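 note: 0% = growth of vehicle-treated wt1 cultures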; conditions: S. cerevisiae wt1 strain (SPY 50644) growth inhibition, active compounds read high
Outline: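 Readout: yeast growth inhibition, normalised to vehicle controls, in the wt1 strain exposed to test compounds.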

[3] = NCI Yeast Anticancer Drug Screen. Data for the rad50EPP+ strain (AID 151);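 note: 0% = growth of vehicle-treated control cultures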; conditions: S. cerevisiae rad50 mutant strain, active compounds read high
Outline: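 Compounds were applied to the rad50EPP+ yeast strain, which bears a defined DNA repair alteration, and growth inhibition was determined relative to vehicle-treated cultures.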

[4] = NCI Yeast Anticancer Drug Screen. Data for the mgt1 strain (AID 153); conditions: S. cerevisiae mgt1 mutant growth inhibition, active compounds read high
Outline: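 Strain: mgt1 yeast, one of a set carrying defined DNA damage repair or cell cycle control alterations. Compound-treated growth compared with vehicle.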

[5] = NCI Yeast Anticancer Drug Screen. Data for the rad50 strain (AID 155);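 note: 0% = growth of vehicle-only cultures of the same strain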; conditions: S. cerevisiae rad50 strain growth inhibition, active compounds read high
Outline: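 Compounds were tested on a yeast strain with an engineered DNA damage repair alteration; the reported value is growth inhibition normalised to vehicle treatment.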

[6] = NCI Yeast Anticancer Drug Screen. Data for the mec2-1 strain (AID 157); conditions: S. cerevisiae mec2-1 strain, active compounds read high
Outline: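 Strain: mec2-1 (DNA repair/cell cycle alteration). Compound exposure, then growth measured; inhibition expressed relative to vehicle.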

[7] = NCI Yeast Anticancer Drug Screen. Data for the rad14 strain (AID 159);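 note: 0% = growth of vehicle-treated control cultures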; conditions: S. cerevisiae rad14 strain growth inhibition, active compounds read high
Outline: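 Compound-treated yeast with a defined DNA-repair lesion; growth inhibition normalised to vehicle-treated cultures.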

[8] = NCI Yeast Anticancer Drug Screen. Data for the sgs1 mgt1 strain (AID 161);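 note: 0% = growth of cultures given vehicle only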; conditions: S. cerevisiae sgs1 mgt1 strain, active compounds read high
Outline: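 Test agents were incubated with a DNA-repair-mutant yeast strain. Growth was then read and compared against vehicle-treated controls.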

[9] = NCI Yeast Anticancer Drug Screen. Data for the cln2 rad14 strain (AID 165);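 note: 0% = growth equal to vehicle treated cultures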; conditions: S. cerevisiae cln2 rad14 strain, active compounds read high
Outline: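 Compounds are applied to the cln2 rad14 yeast strain, and growth is then compared with that of vehicle-treated cultures to give inhibition.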

[10] = NCI Yeast Anticancer Drug Screen. Data for the bub3 strain (AID 167); conditions: S. cerevisiae bub3 mutant strain, active compounds read high
Outline: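 Growth of a checkpoint-deficient yeast mutant is measured after compound exposure. Values represent inhibition relative to vehicle.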

[11] = NCI Yeast Anticancer Drug Screen. Data for the wt2 strain (AID 169);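 note: 0% = growth of vehicle-treated yeast cultures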; conditions: S. cerevisiae wt2 strain growth inhibition, active compounds read high
Outline: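 This strain belongs to a panel of yeast strains with defined genetic alterations in DNA damage repair or cell cycle control. Compounds are applied, and growth inhibition is measured against vehicle-treated cultures.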

[12] = NCI Yeast Anticancer Drug Screen. Data for the mlh1 strain (AID 171);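 note: 0% = growth of vehicle-treated control cultures of the same strain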; conditions: S. cerevisiae mlh1 strain growth inhibition, active compounds read high
Outline: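 Growth of the mutant yeast strain after compound exposure, expressed as inhibition relative to vehicle-only controls.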

[13] = NCI Yeast Anticancer Drug Screen. Data for the sgs1 strain (AID 173);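 note: 0% = growth of vehicle-only control cultures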; conditions: S. cerevisiae sgs1 mutant, active compounds read high
Outline: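 Growth of a yeast strain bearing a defined genetic alteration is measured after compound treatment. Inhibition is expressed relative to vehicle-only controls.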

[14] = NCI Yeast Anticancer Drug Screen. Data for the mlh1 rad18 strain (AID 175); conditions: S. cerevisiae mlh1 rad18 strain growth inhibition, active compounds read high
Outline: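 Read-out is yeast growth inhibition, calculated against vehicle-only controls. The compound was applied to a strain engineered with DNA damage repair alterations.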

[15] = NCI Yeast Anticancer Drug Screen. Data for the rad18 strain (AID 177); conditions: S. cerevisiae rad18 mutant growth inhibition, active compounds read high
Outline: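 Growth of the mutant yeast strain after compound exposure, normalised to vehicle-only cultures.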

[16] = NCI Yeast Anticancer Drug Screen. Data for the CLN2oe strain (AID 163);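 note: 0% = growth of vehicle-only control cultures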; conditions: S. cerevisiae CLN2oe strain, active compounds read high
Outline: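 Growth of a genetically modified yeast strain is measured after compound exposure and compared with cultures given vehicle alone.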

[17] = at 5.0 µM (retest, dose inferred, filed as 0.5)
[18] = at 50.0 µM (retest, dose inferred, filed as 5.0)

Measured: growth inhibition

C=C1CC(CCCl)(c2ccccc2)OC1=O (stereo not drawn)
active: [1]; at 33.0 µM 88% | [1]; at 100.0 µM 99% | [2]; at 33.0 µM 84% | [2]; at 100.0 µM 98% | [3]; at 100.0 µM 92% | [4]; at 11.0 µM 78% | [4]; at 33.0 µM 98% | [4]; at 100.0 µM 99% | [5]; at 33.0 µM 91% | [5]; [18] 94% | [5]; at 50.0 µM 92.5% | [5]; at 100.0 µM 98% | [6]; at 33.0 µM 93% | [6]; [18] 98% | [6]; at 50.0 µM 93.5% | [6]; at 100.0 µM 99% | [7]; at 33.0 µM 95% | [7]; at 100.0 µM 99% | [8]; [18] 96% | [8]; at 50.0 µM 93.5% | [9]; [18] 93% | [9]; at 50.0 µM 90.9% | [10]; at 11.0 µM 76% | [10]; at 33.0 µM 96% | [10]; [18] 98% | [10]; at 50.0 µM 92.4% | [10]; at 100.0 µM 99% | [11]; at 33.0 µM 95% | [11]; at 100.0 µM 95% | [12]; at 11.0 µM 82% | [12]; at 33.0 µM 97% | [12]; at 100.0 µM 99% | [13]; at 33.0 µM 96% | [13]; at 100.0 µM 99% | [14]; [18] 98% | [14]; at 50.0 µM 91.2% | [15]; at 33.0 µM 94% | [15]; at 100.0 µM 99%
inactive: [1]; at 1.2 µM -37% | [1]; at 3.7 µM -25% | [1]; at 11.0 µM 17% | [2]; at 1.2 µM -13% | [2]; at 3.7 µM -16% | [2]; at 11.0 µM 25% | [3]; at 1.2 µM 0% | [3]; at 3.7 µM 2% | [3]; at 11.0 µM 19% | [3]; at 33.0 µM 48% | [4]; at 1.2 µM -25% | [4]; at 3.7 µM -3% | [5]; at 1.2 µM 0% | [5]; at 3.7 µM 13% | [5]; [17] 4% | [5]; at 11.0 µM 33% | [6]; at 1.2 µM -4% | [6]; at 3.7 µM 16% | [6]; [17] 13% | [6]; at 11.0 µM 65% | [7]; at 1.2 µM -2% | [7]; at 3.7 µM 25% | [7]; at 11.0 µM 60% | [8]; [17] -8% | [9]; [17] 18% | [10]; at 1.2 µM -6% | [10]; at 3.7 µM 37% | [10]; [17] 37% | [11]; at 1.2 µM -22% | [11]; at 3.7 µM -20% | [11]; at 11.0 µM 38% | [12]; at 1.2 µM 21% | [12]; at 3.7 µM 35% | [13]; at 1.2 µM 4% | [13]; at 3.7 µM 2% | [13]; at 11.0 µM 59% | [14]; [17] 22% | [15]; at 1.2 µM 0% | [15]; at 3.7 µM 13% | [15]; at 11.0 µM 61%

Nc1ccc2c(c1)C(=O)c1ccc(F)cc1-2
active: [5]; [18] 71% | [5]; at 50.0 µM 81.4% | [14]; [18] 78%
inactive: [1]; at 1.2 µM 13% | [1]; at 3.7 µM 24% | [1]; at 11.0 µM 43% | [1]; at 33.0 µM 47% | [1]; at 100.0 µM 53% | [2]; at 1.2 µM 1% | [2]; at 3.7 µM 2% | [2]; at 11.0 µM 9% | [2]; at 33.0 µM 14% | [2]; at 100.0 µM 16% | [3]; at 1.2 µM 13% | [3]; at 3.7 µM 28% | [3]; at 11.0 µM 46% | [3]; at 33.0 µM 59% | [3]; at 100.0 µM 60% | [4]; at 1.2 µM 2% | [4]; at 3.7 µM 9% | [4]; at 11.0 µM 15% | [4]; at 33.0 µM 24% | [4]; at 100.0 µM 19% | [5]; at 1.2 µM 16% | [5]; at 3.7 µM 36% | [5]; [17] 5% | [5]; at 11.0 µM 55% | [5]; at 33.0 µM 61% | [5]; at 100.0 µM 51% | [6]; at 1.2 µM 4% | [6]; at 3.7 µM 10% | [6]; [17] -2% | [6]; at 11.0 µM 11% | [6]; at 33.0 µM 13% | [6]; [18] 30% | [6]; at 50.0 µM 19.6% | [6]; at 100.0 µM 22% | [7]; at 1.2 µM 6% | [7]; at 3.7 µM 13% | [7]; at 11.0 µM 15% | [7]; at 33.0 µM 18% | [7]; at 100.0 µM 22% | [16]; at 1.2 µM 5% | [16]; at 3.7 µM 7% | [16]; at 11.0 µM 11% | [16]; at 33.0 µM 20% | [16]; at 100.0 µM 16% | [9]; [17] 5% | [9]; [18] 8% | [9]; at 50.0 µM 5.25% | [10]; at 1.2 µM 2% | [10]; at 3.7 µM 6% | [10]; [17] -13% | [10]; at 11.0 µM 12% | [10]; at 33.0 µM 12% | [10]; [18] 35% | [10]; at 50.0 µM 20% | [10]; at 100.0 µM 20% | [11]; at 1.2 µM 1% | [11]; at 3.7 µM 3% | [11]; at 11.0 µM 7% | [11]; at 33.0 µM 11% | [11]; at 100.0 µM 12% | [12]; at 1.2 µM 3% | [12]; at 3.7 µM 13% | [12]; at 11.0 µM 14% | [12]; at 33.0 µM 13% | [12]; at 100.0 µM 22% | [13]; at 1.2 µM -4% | [13]; at 3.7 µM -4% | [13]; at 11.0 µM 0% | [13]; at 33.0 µM 2% | [13]; at 100.0 µM 4% | [14]; [17] 15% | [14]; at 50.0 µM 33.2% | [15]; at 1.2 µM 0% | [15]; at 3.7 µM 6% | [15]; at 11.0 µM 26% | [15]; at 33.0 µM 35% | [15]; at 100.0 µM 14%

COc1cc(O)c(O)c(C(C)(C)C)c1
inactive: [1]; at 1.2 µM -1% | [1]; at 3.7 µM 3% | [1]; at 11.0 µM 5% | [1]; at 33.0 µM 10% | [1]; at 100.0 µM 19% | [2]; at 1.2 µM -1% | [2]; at 3.7 µM -1% | [2]; at 11.0 µM 4% | [2]; at 33.0 µM 3% | [2]; at 100.0 µM 4% | [3]; at 1.2 µM 12% | [3]; at 3.7 µM 16% | [3]; at 11.0 µM 41% | [3]; at 33.0 µM 53% | [3]; at 100.0 µM 50% | [4]; at 1.2 µM -2% | [4]; at 3.7 µM -2% | [4]; at 11.0 µM 4% | [4]; at 33.0 µM 24% | [4]; at 100.0 µM 12% | [5]; at 1.2 µM 0% | [5]; at 3.7 µM -2% | [5]; [17] 10% | [5]; at 11.0 µM 3% | [5]; at 33.0 µM 6% | [5]; [18] 38% | [5]; at 50.0 µM 63.7% | [5]; at 100.0 µM 12% | [6]; at 1.2 µM -3% | [6]; at 3.7 µM -1%
